Source: PubChem (National Center for Advancing Translational Sciences (NCATS))
PINK1 modulator: A Quantitative High throughput Screen to Identify Chemical Modulators of PINK1 Expression; 0.2% of 410,000 active; PINK1 immunofluorescence, high-content cytometry, 24 h; Potency, µM (series often up to 76.6 µM), without a hit: top-dose activation (PINK1 increase), most hits filed as activators; active = well fitted activation curve with a large enough effect; inconclusive = small, poorly fitted or top-dose-only effect; cell line not stated here; also: % of control where 0% means no effect; nearly all actives have a fitted effect of over 65% in size
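Cells are seeded, rested 12 hours, then given compound at five concentrations or DMSO for 24 hours. After fixation, blocking and antibody staining, PINK1 amount and mitochondrial localization are scored; CCCP serves as control.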
Vif-A3G inh: qHTS for Inhibitors of Vif-A3G Interactions: qHTS | HeLa A3G-eYFP + Vif (tagged APOBEC3G with the HIV-1 protein that degrades it), YFP fluorescence, overnight | Potency, µM (series often up to 46.1 µM), inactives show at the highest dose activity, negative = active, actives largely listed as inhibitors | 0.076% of 410,000 active | AID 602310, 2012; also: % is scaled to controls: 0 for no effect and ±100 for the full control effect; nearly all actives have a fitted effect of over 60% in size
Target sequence (Q9HC16 whole entry, looked up): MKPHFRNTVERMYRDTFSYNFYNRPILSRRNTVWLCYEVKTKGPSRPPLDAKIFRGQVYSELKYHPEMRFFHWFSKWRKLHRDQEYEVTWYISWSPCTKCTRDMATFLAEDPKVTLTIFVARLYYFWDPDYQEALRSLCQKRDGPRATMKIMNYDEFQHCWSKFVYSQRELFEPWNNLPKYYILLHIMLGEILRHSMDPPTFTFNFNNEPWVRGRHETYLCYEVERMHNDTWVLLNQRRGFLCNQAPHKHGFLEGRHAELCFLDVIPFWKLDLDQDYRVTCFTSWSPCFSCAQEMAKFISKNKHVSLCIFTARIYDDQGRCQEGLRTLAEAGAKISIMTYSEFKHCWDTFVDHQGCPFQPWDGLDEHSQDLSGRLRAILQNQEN
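Read-out is eYFP fluorescence (Ex 488/Em 500-530) from Vif-expressing HeLa A3G-eYFP cells; more signal means A3G escaped Vif-mediated degradation. Cells plated overnight, compound pinned in, incubated overnight at 37 deg C.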
Epigenetic reg: Quantitative High-Throughput Screen for Regulators of Epigenetic Control; 0.2% of 280,000 active; Potency, µM (series often up to 53.9 µM), for the others: at the top dose GFP activation, actives largely listed as activators; murine LDR cells, GFP reporter derepression, 30 h; also: % of control where 0% means no effect; nearly all actives have a fitted effect of over 60% in size
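Readout is the number of GFP-expressing murine LDR cells, counted by cytometry following washing. Cells were treated with compound for 30 h at 37 C; the stably integrated CMV-GFP locus is normally silent.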
Vif-A3F inh: qHTS for Inhibitors of Vif-A3F Interactions: qHTS | HeLa A3F-eYFP + Vif (tagged APOBEC3F with the HIV-1 protein that degrades it), YFP fluorescence increase | Potency, µM (highest dose often 46.1 µM), for the others: top-dose activity, negative = active | 0.2% of 390,000 active | AID 602313, 2012; also: % of control where 0% means no effect; nearly all actives have a fitted effect of over 65% in size
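Fluorescence increase (Ex 488/Em 500-530) after overnight compound treatment at 37 deg C flags inhibition of Vif-driven A3F-eYFP loss in stable HeLa A3F-eYFP/Vif cells seeded overnight beforehand.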
The depositor's hits bear a star. Hits are enriched below; roughly 0.52% of the tested compounds scored in any of these assays. Unless noted, calls follow the shape of the dose curve; as a rule, active = well fitted curve in the direction sought with a large enough effect; inconclusive = small, poorly fitted or top-dose-only effect, or another doubt; inactive = no such curve, though single readings can be large; an effect the other way counts as inactive or inconclusive. Potency is read from the fitted curve at half-maximal effect.

Screening Cc1[nH]n(-c2ccccc2)c(=O)c1C(c1ccc([N+](=O)[O-])cc1)c1c(C)[nH]n(-c2ccccc2)c1=O returned PINK1 modulator 40µM*, Vif-A3G inh 9%, Epigenetic reg -1% and Vif-A3F inh 1%.
`CCOC(=O)c1cccc(-[n+]2c(-c3ccccc3)cc(-c3ccccc3)cc2-c2ccccc2)c1` gave PINK1 modulator 25µM*, Vif-A3G inh 1% and Vif-A3F inh 3%.
Cc1c2ccncc2c(C)c2c1[nH]c1ccccc12 was read as PINK1 modulator -1%, Vif-A3G inh inconclusive, Epigenetic reg inconclusive and Vif-A3F inh 10µM*.
Cc1cc(N(CCCl)CCCl)ccc1C=Cc1ccncn1 was read as PINK1 modulator 4%, Vif-A3G inh inconclusive and Vif-A3F inh 25µM*.
`Cc1cccc(-n2c(/C=C/c3ccccc3O)nc3ccccc3c2=O)c1` gave PINK1 modulator 0%, Vif-A3G inh 7%, Epigenetic reg 1% and Vif-A3F inh -12%.
`Cc1ccccc1-n1c(O)c(/C=C/C=Nc2ccccc2)c(=O)[nH]c1=O` gave PINK1 modulator 9%, Vif-A3G inh 0%, Epigenetic reg 4% and Vif-A3F inh 20µM*.
For Cc1cccc(-n2c(/C=C/c3c(C)[nH]c4ccccc34)nc3ccccc3c2=O)c1 the results were PINK1 modulator 26%, Vif-A3G inh -10%, Epigenetic reg 4µM* and Vif-A3F inh 10µM*.
`O=[N+]([O-])c1ccc(NCc2ccccc2)c2nonc12` gave PINK1 modulator 40µM*, Vif-A3G inh 8%, Epigenetic reg 22µM* and Vif-A3F inh 5%.
O=c1[nH]c(CN2CC=C(c3ccccc3)CC2)nc2scc(-c3ccccc3)c12 was read as PINK1 modulator 5%, Vif-A3G inh inconclusive, Epigenetic reg inconclusive and Vif-A3F inh 10µM*.
For Fc1ccc(C(OCCN2CCN(C/C=C/c3ccccc3)CC2)c2ccc(F)cc2)cc1 the results were Epigenetic reg 0%.
For O=c1[nH]c(CN2CC=C(c3ccccc3)CC2)nc2cc(C(F)(F)F)ccc12 the results were PINK1 modulator 0%, Vif-A3G inh -15%, Epigenetic reg 1% and Vif-A3F inh -7%.
Screening CC[C@]1(O)CC(O[C@@H]2CC(N(C)C)C(O)C(C)O2)c2c(cc3c(c2O)C(=O)c2c(O)cccc2C3=O)C1C(=O)OC (stereo partly specified) returned Epigenetic reg 6.3µM*.
CCOC(=O)c1ccc(-[n+]2c(-c3ccccc3)cc(-c3ccccc3)cc2-c2ccccc2)cc1 was read as PINK1 modulator inconclusive, Vif-A3G inh -9% and Vif-A3F inh -18%.
CCCCn1c(O)c(C(=O)/C=C/c2c[nH]c3ccccc23)c(=O)[nH]c1=O was read as PINK1 modulator -2%, Vif-A3G inh 3.2µM*, Epigenetic reg inconclusive and Vif-A3F inh -339%.
Screening Cc1cccc(-n2c(/C=C/c3ccc([N+](=O)[O-])o3)nc3ccccc3c2=O)c1 returned PINK1 modulator 10%, Vif-A3G inh inconclusive, Epigenetic reg 0% and Vif-A3F inh 8.9µM*.
O=C1NC(=O)N(Cc2ccc(F)cc2)C(=O)/C1=C\C=C\c1ccco1 was read as PINK1 modulator -1%, Vif-A3G inh inconclusive, Epigenetic reg 10% and Vif-A3F inh 10µM*.
Screening C[C@@H](N)[C@@H](O)c1ccc(O)c(O)c1 returned Epigenetic reg 0%.
COc1cccc2c1C(=O)c1c(O)c3c(c(O)c1C2=O)CC(O)(C(C)=NO)CC3OC1CC(N)C(O)C(C)O1 (stereo unspecified) was read as PINK1 modulator -2%, Vif-A3G inh 2% and Vif-A3F inh -26%.
For N#CC(C#N)=NNc1ccc(OC(F)(F)F)cc1 the results were Epigenetic reg 1%.
For CN1C(=O)C(=Cc2ccc(N3CCOCC3)o2)C(=O)N(C)C1=O the results were PINK1 modulator 0%, Vif-A3G inh -10%, Epigenetic reg -2% and Vif-A3F inh 11µM*.
For Cn1c(N)c(Sc2ccccc2[N+](=O)[O-])c(=O)n(C)c1=O the results were PINK1 modulator -2%, Vif-A3G inh -1% and Vif-A3F inh inconclusive.
`CN1C(=O)C(=Cc2ccc(N3CCCCCC3)o2)C(=O)N(C)C1=S` gave PINK1 modulator 9%, Vif-A3G inh inconclusive, Epigenetic reg 2% and Vif-A3F inh inactive.
CN(C)C1C(=O)C(C(N)=O)=C(O)[C@@]2(O)C(=O)C3=C(O)c4c(O)cccc4[C@@](C)(O)C3[C@H](O)C12 (stereo partly specified) was read as Epigenetic reg 1%.
Screening COc1cc2c(cc1OC)[C@@H]1C(=O)c3ccc(OC)c(CC=C(C)C)c3OC1CO2 (stereo partly specified) returned PINK1 modulator 20µM* and Epigenetic reg -2%.
Screening CCCCn1c(O)c(C(CC)=NCCc2ccccc2)c(=O)[nH]c1=O returned PINK1 modulator 4%, Vif-A3G inh -5%, Epigenetic reg -2% and Vif-A3F inh 2%.
`O=c1c2ccccc2nc(/C=C/c2ccc([N+](=O)[O-])o2)n1-c1ccc(O)cc1` gave PINK1 modulator 40µM*, Vif-A3G inh inconclusive, Epigenetic reg 2% and Vif-A3F inh inconclusive.
Screening Cc1cccc(-n2c(O)c(/C=C/C=Nc3ccccc3)c(=O)[nH]c2=O)c1 returned PINK1 modulator 7%, Vif-A3G inh 5%, Epigenetic reg 8% and Vif-A3F inh 10µM*.
`CNNC` gave PINK1 modulator 1% and Epigenetic reg -1%.
Screening CC(C)c1ccc(N2C(=O)NC(=O)/C(=C/C=C/c3ccco3)C2=O)cc1 returned PINK1 modulator -2%, Vif-A3G inh 8.9µM*, Epigenetic reg 1% and Vif-A3F inh inconclusive.
c1ccc2c(c1)[nH]c1cnccc12 was read as PINK1 modulator 0%, Vif-A3G inh 2%, Epigenetic reg -4% and Vif-A3F inh 2%.
`COC(=O)c1c(-c2ccc(Cl)cc2)noc1N1CCN(c2ccc(C(C)=O)cc2)CC1` gave PINK1 modulator 3%, Vif-A3G inh -1%, Epigenetic reg inconclusive and Vif-A3F inh -6%.
Screening O=C1C(Cl)=C(Cl)C(=O)C(Cl)=C1Cl returned Epigenetic reg 1%.
Screening CCOc1ccc(-c2c(C)n(-c3ccc(OCC)cc3)c3[n+]2CCCCC3)cc1 returned PINK1 modulator 10µM*, Vif-A3G inh 6%, Epigenetic reg 1% and Vif-A3F inh -24%.
Screening COc1cccc(C(=O)c2cn(CC(=O)Nc3cc(Cl)c(OC)cc3OC)c3nc(C)ccc3c2=O)c1 returned PINK1 modulator 7%, Vif-A3G inh -3%, Epigenetic reg inconclusive and Vif-A3F inh -16%.
